In the library only some 11% were active in any assay of this set; here they are far more common.
PNC inhibitor = blocks assembly of the perinucleolar compartment | 140,000 tested, 3.1% active | PC3M PTB-GFP, PNC prevalence imaging, 16 h; active compounds read low | AID 2417 | activity change (PNC), negative = inhibition, % at 10 µM;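 active = readout at or below -70, meaning at least 70% loss of cells showing the perinucleolar compartment, a nuclear body marking cancer cells; inconclusive = readout between -30 and a set limit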;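 also: plate controls were DMSO wells for no effect and camptothecin positive control wells for full effect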
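Compounds are pinned in duplicate onto adhered PC3M cells stably expressing GFP-tagged PTB and incubated 16 h at 37 C. Cells are then fixed, nuclei stained with Hoechst, and PNC-positive cells counted.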
HPGD inh = blocks human HPGD enzyme activity. AID 894. Potency, µM, without a hit: at the top dose activity change, negative = inhibition, usual class: inhibitors. 150,000 tested, 4.3% active. purified HPGD, NADH fluorescence kinetic, PGE2 substrate. P15428; also: potency is read from the fitted curve at half-maximal effect
Target sequence (P15428 whole entry, looked up): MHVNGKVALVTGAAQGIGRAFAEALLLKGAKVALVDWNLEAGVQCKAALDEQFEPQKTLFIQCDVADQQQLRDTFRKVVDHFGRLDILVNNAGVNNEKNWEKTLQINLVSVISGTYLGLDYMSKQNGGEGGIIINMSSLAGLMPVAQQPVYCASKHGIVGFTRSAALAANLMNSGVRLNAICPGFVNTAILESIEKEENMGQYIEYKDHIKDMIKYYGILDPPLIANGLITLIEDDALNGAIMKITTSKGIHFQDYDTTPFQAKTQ
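NADH formation kinetics: reaction with 30 uM PGE2 and 1 mM NAD+ (final), 20 nM enzyme, Tris-HCl pH 8 with Tween 20, after 15 min compound preincubation at room temperature. Fluorescence change, last versus first of five reads.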
IMPase cell inh = IMPase inhibition in cells. CHO-M1 cells, IP1 accumulation, HTRF TR-FRET ratio. inhibition (IP1 accumulation), % at 46.1 µM. 120,000 tested, under 10 active. AID 901; active = well fitted curve in the direction sought with a large enough effect in the signal ratio, not every such curve was filed as active; inconclusive = small, poorly fitted or top-dose-only effect, or a change in a side signal; inactive = no such curve, though single readings can be large or run the other way; the % refers to the signal ratio;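 also: cells stimulated with carbachol in lithium chloride buffer; plate controls were DMSO basal wells for no effect and reference inhibitor wells for full effect; higher means more IMPase inhibition seen as more IP1 and lower FRET ratio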
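CHO-M1, 2000 cells/well, cultured 16–30 h; cpd up to 46 uM; carbachol (50 uM solution, stimulation buffer w/ 50 mM LiCl, pH 7.4), 30 min 37C; IP-One TR-FRET, 10 min RT; Ex 320/Em 665, 620; Hill-fit AC50.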
ALDH1A1 block = ALDH1A1 (human) enzyme inhibition; Potency, µM (series often up to 75.3 µM), for the others: at the highest dose activity, negative = inhibition, usual class: inhibitors; AID 1030; P00352; Purified ALDH1A1, NADH fluorescence, propionaldehyde substrate; 220,000 tested, 7.3% active;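 also: potency is read from the fitted curve at half-maximal effect; plate controls were no enzyme wells and a reference inhibitor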
Target sequence (P00352 whole entry, looked up): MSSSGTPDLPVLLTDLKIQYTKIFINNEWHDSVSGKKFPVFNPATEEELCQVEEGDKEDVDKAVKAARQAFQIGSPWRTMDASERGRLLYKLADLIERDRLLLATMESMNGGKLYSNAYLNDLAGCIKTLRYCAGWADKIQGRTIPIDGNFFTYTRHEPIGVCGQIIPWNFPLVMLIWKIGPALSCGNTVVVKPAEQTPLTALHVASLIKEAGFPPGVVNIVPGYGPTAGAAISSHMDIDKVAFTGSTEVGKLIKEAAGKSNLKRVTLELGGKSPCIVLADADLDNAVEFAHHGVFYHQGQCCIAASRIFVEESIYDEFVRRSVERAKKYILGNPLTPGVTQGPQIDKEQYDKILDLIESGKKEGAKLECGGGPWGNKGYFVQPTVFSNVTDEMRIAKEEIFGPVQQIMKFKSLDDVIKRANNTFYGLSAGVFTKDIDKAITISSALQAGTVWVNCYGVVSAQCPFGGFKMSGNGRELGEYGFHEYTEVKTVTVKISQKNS
IMPase Li inh = IMPase inhibition in cells with lithium potentiation. CHO-M1 cells, IP1 TR-FRET (IP-One), carbachol + lithium. Potency, µM (series often up to 59.4 µM), for inactives: top-dose activity, negative = IMPase inhibition, most hits filed as inhibitors. 210,000 tested, 0.35% active. AID 1457; active = well fitted inhibition curve with a large enough effect; inconclusive = small, poorly fitted or top-dose-only effect; inactive = no such curve, though single readings can be large or run the other way;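 also: IP1 builds up when IMPase is blocked and the TR-FRET signal falls; potency is read from the fitted curve at half-maximal effect; plate controls were basal vehicle for no effect and high inhibitor control for full effect; nearly all actives have a fitted effect of over 50% in size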
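Test compounds were applied to CHO-M1 cells previously cultured for 16–30 h at 2000 per well. A small lithium amount accompanied them; after 30 min at 37C, IP1 was quantified by TR-FRET.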
An asterisk follows results filed as active; [ ] = another dose, or the depositor's remark. Unless noted, calls follow the shape of the dose curve; as a rule, active = well fitted inhibition curve with a large enough effect (not every such curve was filed as active); inconclusive = small, poorly fitted or top-dose-only effect, or another doubt; inactive = no such curve, though single readings can be large or run the other way. Unless noted, % is scaled to controls: 0 for no effect and ±100 for the full control effect.

Results for Cc1ccc(S(=O)(=O)NCCCCCC(=O)Nc2ccccc2)cc1 ?
PNC inhibitor: 39; HPGD inh: -2%; ALDH1A1 block: 11µM*; IMPase Li inh: 4%

What do the screens show for `COc1ccc(C(=O)CSc2n[nH]c(C)n2)cc1[N+](=O)[O-]`?
ALDH1A1 block: 10µM*; IMPase Li inh: 4%

Results for C/C(=C\c1ccccc1)C(=O)Nc1ccc(S(=O)(=O)Nc2ncccn2)cc1 ?
ALDH1A1 block: -6%; IMPase Li inh: 4%

Results for COc1ccc(/C=C/C(O)=C(\C#N)c2nnc(N3CCOCC3)n2-c2ccccc2)cc1OC ?
ALDH1A1 block: 13µM*; IMPase Li inh: 20%

How did N#C/C(=C\c1c[nH]c2ccccc12)C(=O)c1ccc(O)c(O)c1 do in these assays?
HPGD inh: 3.5µM*; IMPase cell inh: 10; ALDH1A1 block: inconclusive; IMPase Li inh: 35%

How did COc1ccc(NC(=O)C2CCN(C(=O)c3ccccc3)CC2)c(OC)c1 do in these assays?
PNC inhibitor: 24; HPGD inh: -13%; IMPase cell inh: 5; ALDH1A1 block: 1.6µM*; IMPase Li inh: 0%[38.3 µM]

What do the screens show for `CC(=O)C(C(C)=O)c1c(Cl)c(O)c(O)c2c(C(=O)c3ccccc3)coc12`?
PNC inhibitor: 22; HPGD inh: 3.2µM*; IMPase cell inh: 10; ALDH1A1 block: 7%; IMPase Li inh: 10%[38.3 µM]

How did COc1ccc2[nH]cc(CCNc3ncncc3-c3ccccc3C)c2c1 do in these assays?
ALDH1A1 block: inconclusive; IMPase Li inh: 21%

How did COc1ccc(NC(=O)c2cc3nc(-c4ccc(C)c(C)c4)cc(C(F)(F)F)n3n2)cc1 do in these assays?
IMPase cell inh: -7

Results for COc1ccc(N=C2SC(CC(=O)Nc3ccccc3)C(=O)N2Cc2ccccn2)cc1 (stereo not given) ?
ALDH1A1 block: 2.2µM*; IMPase Li inh: 6%

What do the screens show for `COc1cc(OC)c2c(=O)c(-c3ccccc3)c(C)oc2c1OC`?
HPGD inh: -1%; ALDH1A1 block: 14µM*; IMPase Li inh: 5%

What do the screens show for `CCn1cc(C(=O)OCC(=O)Nc2cccc(S(=O)(=O)N3CCOCC3)c2)c(=O)c2ccc(C)nc21`?
PNC inhibitor: 16; HPGD inh: -7%; IMPase cell inh: 7; ALDH1A1 block: inconclusive; IMPase Li inh: 44%[38.3 µM]

How did Cc1cc(C)c[n+](-c2[nH]c(=O)sc2/C=N/N=C(\N)[S-])c1 do in these assays?
ALDH1A1 block: inconclusive; IMPase Li inh: 5%

What do the screens show for `COc1ccc(C=O)cc1COc1ccc(F)cc1F`?
PNC inhibitor: 16; HPGD inh: 32µM*; IMPase cell inh: -11; ALDH1A1 block: 8.9µM*; IMPase Li inh: 53%[38.3 µM]

How did O=S(=O)(/N=C(/c1ccc(F)cc1)N1CCCCC1)c1ccc(Cl)cc1 do in these assays?
PNC inhibitor: -13; IMPase cell inh: 0; ALDH1A1 block: inconclusive

Results for COc1cc(/C=N/N=C2/C(=O)Nc3ccccc32)cc(OC)c1O ?
PNC inhibitor: 10; HPGD inh: inconclusive; ALDH1A1 block: -5%; IMPase Li inh: 39%

Results for CCOc1ccccc1NC(=O)CSc1nnc(-c2ccco2)o1 ?
PNC inhibitor: 3; HPGD inh: -8%; IMPase cell inh: -1; ALDH1A1 block: 3%; IMPase Li inh: -6%[38.3 µM]

Results for Cc1ncoc1C(=O)N1CCCC(C(=O)c2cccc(OC(C)C)c2)C1 (stereo not given) ?
ALDH1A1 block: 25µM*; IMPase Li inh: 6%

Results for NCOC(=O)Cc1ccc(Br)cc1 ?
HPGD inh: -2%; ALDH1A1 block: -3%[13.5 µM]; IMPase Li inh: -3%

How did O=C(c1ccccc1)N1CCc2ccccc21 do in these assays?
PNC inhibitor: 0; HPGD inh: 28µM*; IMPase cell inh: 2; ALDH1A1 block: inconclusive; IMPase Li inh: 36%[38.3 µM]

What do the screens show for `Cn1cnnc1SCC(=O)Nc1ccc2nc(SCc3cccc4ccccc34)sc2c1`?
PNC inhibitor: inconclusive; HPGD inh: -17%; IMPase cell inh: -5; ALDH1A1 block: 14µM*; IMPase Li inh: 13%[38.3 µM]

What do the screens show for `CC(C)(C)NC(=O)Cn1c(SCC(=O)NC2CCCCC2)nc2ccccc21`?
PNC inhibitor: -100*; HPGD inh: -2%; IMPase cell inh: -1; ALDH1A1 block: 0%; IMPase Li inh: inconclusive

What do the screens show for `N#Cc1cccc(-c2nccc(-n3ccnc3)n2)c1`?
ALDH1A1 block: inconclusive; IMPase Li inh: -11%

How did O=C(Cc1ccc(F)cc1)N/N=C/c1ccccn1 do in these assays?
PNC inhibitor: -113*; HPGD inh: -9%; ALDH1A1 block: -3%; IMPase Li inh: -3%

Results for Cc1cc(C)nc(-n2nc(C)cc2NC(=O)CN2CCc3ccccc3C2)n1 ?
PNC inhibitor: -23; HPGD inh: 4%; IMPase cell inh: 11; ALDH1A1 block: 25µM*; IMPase Li inh: 11%[38.3 µM]

How did CCOC(=O)c1ccc(NC(=O)c2c(NC(=O)CCC(=O)O)sc3c2CCCCC3)cc1 do in these assays?
ALDH1A1 block: 16µM*; IMPase Li inh: -2%

Results for COc1ccc(/C(O)=C2/C(=O)C(=O)N(CCCN(C)C)C2c2cccc(Cl)c2)cc1OC (stereo not given) ?
PNC inhibitor: -28; HPGD inh: -1%; IMPase cell inh: -19; ALDH1A1 block: 3%; IMPase Li inh: -25%

How did COc1ccc(-c2c(-c3ccc(OCC(=O)NN)cc3O)n[nH]c2C(F)(F)F)cc1 do in these assays?
PNC inhibitor: inconclusive; HPGD inh: -11%; ALDH1A1 block: 13µM*; IMPase Li inh: -8%

How did N#C/C(=C\c1ccc(N2CCOCC2)o1)C(=O)NCCc1ccccc1 do in these assays?
ALDH1A1 block: inconclusive; IMPase Li inh: 13%

How did CCOC(=O)c1cnn(-c2nc(OCC)cc(OCC)n2)c1C do in these assays?
PNC inhibitor: -10; HPGD inh: 1%; ALDH1A1 block: 9%; IMPase Li inh: -4%

How did Cc1noc(C)c1C(=O)N1CCC[C@@]2(CCN(C(=O)Nc3ccccc3)C2)C1 do in these assays?
HPGD inh: -2%; ALDH1A1 block: 1%; IMPase Li inh: 0%
